# Experimental data: the supplement of paper PMC11732987, “Enantioselective OTUD7B fragment discovery through chemoproteomics screening and high-throughput optimisation” (Communications Chemistry, 2025)
# Values without a mark were called inactive.
# How the values were obtained:
# Assay in all cases: log2 ratio of Biotin-Ahx-Ub-VS probe labelling (fragment/DMSO); higher = less target engagement (more negative = stronger competition), active = hit call of the paper (q ≤ 0.05, log2 ratio ≤ -1)
# Conditions in all cases: compound concentration: 200 uM; treatment time: 3 h
# [1] = biological target: T1, USP19 (UniProt O94966)
# T1 sequence (whole entry): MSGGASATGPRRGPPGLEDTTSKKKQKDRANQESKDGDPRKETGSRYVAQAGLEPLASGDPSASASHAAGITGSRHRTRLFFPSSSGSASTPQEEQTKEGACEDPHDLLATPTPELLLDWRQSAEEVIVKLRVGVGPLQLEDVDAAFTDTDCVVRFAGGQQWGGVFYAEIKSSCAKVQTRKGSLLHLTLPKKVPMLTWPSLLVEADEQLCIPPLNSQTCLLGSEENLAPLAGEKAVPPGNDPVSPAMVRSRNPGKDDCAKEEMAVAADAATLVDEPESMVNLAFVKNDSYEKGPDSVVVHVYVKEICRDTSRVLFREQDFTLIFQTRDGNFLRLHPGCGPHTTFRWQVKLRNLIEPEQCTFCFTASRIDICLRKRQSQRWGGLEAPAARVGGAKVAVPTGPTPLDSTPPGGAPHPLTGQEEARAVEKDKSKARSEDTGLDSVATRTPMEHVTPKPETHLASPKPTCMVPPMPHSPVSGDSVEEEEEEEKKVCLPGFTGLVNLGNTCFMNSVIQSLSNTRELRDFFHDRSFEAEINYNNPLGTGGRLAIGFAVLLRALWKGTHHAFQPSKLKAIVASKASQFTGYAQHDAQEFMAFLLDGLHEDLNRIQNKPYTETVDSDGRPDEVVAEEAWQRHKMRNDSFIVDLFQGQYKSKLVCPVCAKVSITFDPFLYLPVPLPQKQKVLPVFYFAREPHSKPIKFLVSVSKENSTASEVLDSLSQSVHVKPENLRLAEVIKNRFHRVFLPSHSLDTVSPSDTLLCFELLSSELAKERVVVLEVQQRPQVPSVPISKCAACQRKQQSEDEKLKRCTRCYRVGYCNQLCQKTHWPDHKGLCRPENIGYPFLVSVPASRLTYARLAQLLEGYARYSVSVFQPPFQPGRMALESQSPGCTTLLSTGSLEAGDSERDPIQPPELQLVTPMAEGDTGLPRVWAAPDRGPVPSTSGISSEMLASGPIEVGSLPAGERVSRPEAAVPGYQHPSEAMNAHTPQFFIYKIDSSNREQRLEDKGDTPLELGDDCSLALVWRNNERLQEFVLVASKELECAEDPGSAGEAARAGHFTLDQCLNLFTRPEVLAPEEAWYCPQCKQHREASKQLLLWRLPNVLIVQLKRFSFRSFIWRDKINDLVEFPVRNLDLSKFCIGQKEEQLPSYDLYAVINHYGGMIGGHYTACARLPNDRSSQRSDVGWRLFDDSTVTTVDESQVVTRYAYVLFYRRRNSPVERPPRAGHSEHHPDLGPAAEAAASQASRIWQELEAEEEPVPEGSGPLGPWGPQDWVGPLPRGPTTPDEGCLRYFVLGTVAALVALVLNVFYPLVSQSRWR
# Procedure, shortened: (§1)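 HEK293T lysate (495 µg per sample, in Tris/CHAPS/IGEPAL buffer with protease inhibitors) was exposed in triplicate for 3 h to fragment at 200 µM or to vehicle, then to Biotin-Ahx-Ub-VS at 0.5 µM final for 1 h. Labelled DUBs were enriched on NeutrAvidin, digested with LysC and trypsin, and analysed by diaPASEF LC-MS/MS. Spectronaut label-free quantities were normalised to the global median, and values are average log2 ratios of fragment over vehicle from an unpaired t-test. Only proteins with ≥2 unique peptides were used.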
# [2] = biological target: T2, USP22 (UniProt Q9UPT9)
# T2 sequence (whole entry): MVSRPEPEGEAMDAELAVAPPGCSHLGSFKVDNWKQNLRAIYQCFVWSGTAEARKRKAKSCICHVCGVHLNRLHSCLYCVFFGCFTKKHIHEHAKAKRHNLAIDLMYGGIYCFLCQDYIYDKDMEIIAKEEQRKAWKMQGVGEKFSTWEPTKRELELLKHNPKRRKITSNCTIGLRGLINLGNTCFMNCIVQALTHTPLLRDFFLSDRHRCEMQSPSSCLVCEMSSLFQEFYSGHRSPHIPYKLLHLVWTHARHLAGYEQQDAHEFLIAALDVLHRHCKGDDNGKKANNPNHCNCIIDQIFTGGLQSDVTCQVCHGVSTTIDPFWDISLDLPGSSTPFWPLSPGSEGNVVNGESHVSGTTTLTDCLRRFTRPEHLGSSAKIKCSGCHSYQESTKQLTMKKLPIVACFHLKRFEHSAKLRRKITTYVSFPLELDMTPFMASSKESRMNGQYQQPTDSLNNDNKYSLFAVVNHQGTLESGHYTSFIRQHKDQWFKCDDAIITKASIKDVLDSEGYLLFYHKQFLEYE
# Procedure, shortened: as §1
# [3] = biological target: USP24 (UniProt Q9UPU5)
# Procedure, shortened: as §1
# [4] = biological target: T3, USP25 (UniProt Q9UHP3)
# T3 sequence (whole entry): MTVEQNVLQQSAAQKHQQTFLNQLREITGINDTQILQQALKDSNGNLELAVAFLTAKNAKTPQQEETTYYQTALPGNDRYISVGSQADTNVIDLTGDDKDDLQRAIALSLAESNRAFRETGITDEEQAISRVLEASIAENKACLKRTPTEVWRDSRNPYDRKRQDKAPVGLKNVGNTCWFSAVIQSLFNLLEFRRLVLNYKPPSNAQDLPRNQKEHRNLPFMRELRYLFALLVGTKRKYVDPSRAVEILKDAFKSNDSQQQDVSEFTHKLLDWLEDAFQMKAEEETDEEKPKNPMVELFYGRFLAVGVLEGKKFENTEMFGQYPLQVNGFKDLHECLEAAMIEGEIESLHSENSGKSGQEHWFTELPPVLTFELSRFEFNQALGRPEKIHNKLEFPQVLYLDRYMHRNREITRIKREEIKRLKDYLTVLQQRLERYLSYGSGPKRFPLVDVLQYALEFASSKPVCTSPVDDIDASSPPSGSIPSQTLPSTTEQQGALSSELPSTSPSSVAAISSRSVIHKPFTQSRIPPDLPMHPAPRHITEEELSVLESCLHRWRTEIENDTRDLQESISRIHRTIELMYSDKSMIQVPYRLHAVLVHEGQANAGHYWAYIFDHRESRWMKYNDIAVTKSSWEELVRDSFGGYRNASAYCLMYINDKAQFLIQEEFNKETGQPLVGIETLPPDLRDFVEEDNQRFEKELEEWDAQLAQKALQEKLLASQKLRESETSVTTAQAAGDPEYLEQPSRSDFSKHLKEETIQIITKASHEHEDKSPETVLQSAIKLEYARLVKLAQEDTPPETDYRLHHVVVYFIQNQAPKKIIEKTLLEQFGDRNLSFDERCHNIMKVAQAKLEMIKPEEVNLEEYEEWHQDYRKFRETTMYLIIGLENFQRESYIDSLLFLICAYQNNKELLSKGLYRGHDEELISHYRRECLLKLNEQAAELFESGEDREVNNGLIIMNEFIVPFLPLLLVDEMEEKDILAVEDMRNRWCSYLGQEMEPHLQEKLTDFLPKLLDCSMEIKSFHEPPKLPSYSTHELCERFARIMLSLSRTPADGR
# Procedure, shortened: as §1
# [5] = biological target: T4, USP28 (UniProt Q96RU2)
# T4 sequence (whole entry): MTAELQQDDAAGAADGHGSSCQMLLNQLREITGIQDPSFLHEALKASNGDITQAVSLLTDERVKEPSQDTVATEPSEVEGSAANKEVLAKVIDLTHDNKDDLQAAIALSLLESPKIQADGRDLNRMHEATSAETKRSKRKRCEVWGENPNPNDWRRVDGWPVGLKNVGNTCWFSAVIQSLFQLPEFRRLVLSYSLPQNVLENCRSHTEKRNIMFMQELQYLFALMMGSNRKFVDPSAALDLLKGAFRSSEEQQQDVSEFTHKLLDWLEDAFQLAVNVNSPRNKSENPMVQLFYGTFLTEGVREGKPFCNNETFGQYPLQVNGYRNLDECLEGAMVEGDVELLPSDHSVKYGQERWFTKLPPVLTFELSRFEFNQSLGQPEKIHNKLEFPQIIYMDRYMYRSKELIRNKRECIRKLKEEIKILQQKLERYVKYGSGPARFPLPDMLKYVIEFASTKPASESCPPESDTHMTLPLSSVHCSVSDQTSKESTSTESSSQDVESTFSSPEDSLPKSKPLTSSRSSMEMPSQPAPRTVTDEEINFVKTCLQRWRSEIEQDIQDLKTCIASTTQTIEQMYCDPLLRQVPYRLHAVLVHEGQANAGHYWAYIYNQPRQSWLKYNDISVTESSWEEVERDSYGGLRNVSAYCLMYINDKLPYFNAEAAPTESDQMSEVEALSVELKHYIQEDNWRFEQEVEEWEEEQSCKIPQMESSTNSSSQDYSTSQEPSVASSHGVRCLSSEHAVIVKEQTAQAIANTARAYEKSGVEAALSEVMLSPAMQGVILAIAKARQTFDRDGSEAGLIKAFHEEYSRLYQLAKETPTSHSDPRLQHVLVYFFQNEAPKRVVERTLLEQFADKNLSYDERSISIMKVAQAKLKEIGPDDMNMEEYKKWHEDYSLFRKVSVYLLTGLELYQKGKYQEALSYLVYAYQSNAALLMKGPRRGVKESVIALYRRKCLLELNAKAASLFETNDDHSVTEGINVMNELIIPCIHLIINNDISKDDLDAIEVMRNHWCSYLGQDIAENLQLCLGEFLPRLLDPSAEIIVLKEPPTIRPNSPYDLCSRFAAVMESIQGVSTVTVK
# Procedure, shortened: as §1
# Sequence of USP24 (Q9UPU5 whole entry): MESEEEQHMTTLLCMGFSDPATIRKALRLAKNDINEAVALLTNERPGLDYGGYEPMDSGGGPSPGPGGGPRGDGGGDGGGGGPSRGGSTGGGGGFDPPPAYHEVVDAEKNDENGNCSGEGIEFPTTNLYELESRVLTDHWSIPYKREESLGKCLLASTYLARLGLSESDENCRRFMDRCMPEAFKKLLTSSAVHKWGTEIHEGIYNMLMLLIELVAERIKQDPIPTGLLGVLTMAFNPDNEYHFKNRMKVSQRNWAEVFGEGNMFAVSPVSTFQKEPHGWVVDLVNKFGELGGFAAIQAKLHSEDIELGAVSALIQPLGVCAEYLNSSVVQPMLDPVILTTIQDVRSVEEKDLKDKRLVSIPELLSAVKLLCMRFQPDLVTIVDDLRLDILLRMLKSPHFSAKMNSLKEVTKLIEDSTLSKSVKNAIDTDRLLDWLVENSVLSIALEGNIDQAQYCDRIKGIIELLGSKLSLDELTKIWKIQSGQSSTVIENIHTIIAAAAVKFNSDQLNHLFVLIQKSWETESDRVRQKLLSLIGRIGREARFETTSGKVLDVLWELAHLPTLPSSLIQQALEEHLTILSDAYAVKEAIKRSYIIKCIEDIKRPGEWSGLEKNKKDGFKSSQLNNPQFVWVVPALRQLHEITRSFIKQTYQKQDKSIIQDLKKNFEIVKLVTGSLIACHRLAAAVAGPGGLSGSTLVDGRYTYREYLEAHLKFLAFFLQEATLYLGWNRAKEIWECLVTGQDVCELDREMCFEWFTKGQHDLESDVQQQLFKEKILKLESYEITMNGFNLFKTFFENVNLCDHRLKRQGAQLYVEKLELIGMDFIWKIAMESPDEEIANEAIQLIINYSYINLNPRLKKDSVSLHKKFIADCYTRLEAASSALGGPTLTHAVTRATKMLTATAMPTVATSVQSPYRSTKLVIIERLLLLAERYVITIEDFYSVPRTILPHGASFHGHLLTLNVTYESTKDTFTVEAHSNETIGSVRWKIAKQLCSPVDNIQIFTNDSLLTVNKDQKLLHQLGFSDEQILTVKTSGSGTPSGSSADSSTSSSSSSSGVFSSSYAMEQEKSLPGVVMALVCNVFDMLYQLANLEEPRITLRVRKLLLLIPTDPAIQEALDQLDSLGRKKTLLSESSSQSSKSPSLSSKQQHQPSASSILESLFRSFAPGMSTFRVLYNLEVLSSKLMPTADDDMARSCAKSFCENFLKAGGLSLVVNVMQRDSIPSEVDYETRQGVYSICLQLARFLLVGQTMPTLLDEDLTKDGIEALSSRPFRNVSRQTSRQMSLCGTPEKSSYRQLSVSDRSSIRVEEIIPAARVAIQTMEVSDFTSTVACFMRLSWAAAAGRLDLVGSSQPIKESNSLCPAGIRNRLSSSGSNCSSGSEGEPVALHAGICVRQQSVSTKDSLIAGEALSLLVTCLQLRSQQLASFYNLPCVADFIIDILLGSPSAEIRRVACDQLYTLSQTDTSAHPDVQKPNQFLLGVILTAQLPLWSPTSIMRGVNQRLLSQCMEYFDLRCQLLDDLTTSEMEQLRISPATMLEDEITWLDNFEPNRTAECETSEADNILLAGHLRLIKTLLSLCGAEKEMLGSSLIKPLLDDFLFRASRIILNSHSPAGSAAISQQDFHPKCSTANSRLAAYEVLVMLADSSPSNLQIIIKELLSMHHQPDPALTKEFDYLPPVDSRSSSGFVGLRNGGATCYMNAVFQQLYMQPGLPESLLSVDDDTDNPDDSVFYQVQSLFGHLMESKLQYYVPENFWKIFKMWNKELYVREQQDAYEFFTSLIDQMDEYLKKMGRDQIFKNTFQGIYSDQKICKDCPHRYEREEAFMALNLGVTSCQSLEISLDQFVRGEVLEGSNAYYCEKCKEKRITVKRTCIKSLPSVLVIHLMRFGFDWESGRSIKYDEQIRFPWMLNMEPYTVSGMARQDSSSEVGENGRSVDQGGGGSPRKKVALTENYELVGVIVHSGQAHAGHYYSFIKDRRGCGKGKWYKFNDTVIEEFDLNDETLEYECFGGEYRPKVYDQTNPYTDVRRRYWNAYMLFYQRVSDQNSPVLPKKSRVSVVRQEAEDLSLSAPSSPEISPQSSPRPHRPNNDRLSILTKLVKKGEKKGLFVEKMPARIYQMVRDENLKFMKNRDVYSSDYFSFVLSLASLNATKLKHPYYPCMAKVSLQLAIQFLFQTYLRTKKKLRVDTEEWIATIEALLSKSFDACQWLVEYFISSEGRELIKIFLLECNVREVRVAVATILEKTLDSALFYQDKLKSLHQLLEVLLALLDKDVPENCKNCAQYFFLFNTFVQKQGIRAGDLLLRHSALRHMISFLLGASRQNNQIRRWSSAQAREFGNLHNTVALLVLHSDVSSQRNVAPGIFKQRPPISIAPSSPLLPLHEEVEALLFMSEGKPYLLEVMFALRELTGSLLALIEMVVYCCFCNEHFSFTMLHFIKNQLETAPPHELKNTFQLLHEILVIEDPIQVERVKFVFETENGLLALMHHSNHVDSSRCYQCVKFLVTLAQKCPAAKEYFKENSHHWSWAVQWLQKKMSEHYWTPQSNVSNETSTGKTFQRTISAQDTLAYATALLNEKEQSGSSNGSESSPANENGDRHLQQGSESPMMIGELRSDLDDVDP
smiles,measurement,setting,value
O=C(CCl)NC1CCOc2ccccc21 (stereo not given),log2 ratio of Biotin-Ahx-Ub-VS probe labelling,[1],-0.918
same,log2 ratio of Biotin-Ahx-Ub-VS probe labelling,[2],-0.51
same,log2 ratio of Biotin-Ahx-Ub-VS probe labelling,[3],-1.01 (active)
same,log2 ratio of Biotin-Ahx-Ub-VS probe labelling,[4],-1.23 (active)
same,log2 ratio of Biotin-Ahx-Ub-VS probe labelling,[5],-1.6 (active)
